Results on 24 molecules are retold here after PubChem BioAssay (NCATS).

Structures are written as SMILES. Inconclusive results are not listed. Active and inactive are the calls of the source. Calls follow the shape of the dose curve; as a rule, active = well fitted curve in the direction sought with a large enough effect; inconclusive = small, poorly fitted or top-dose-only effect, or another doubt; inactive = no such curve, though single readings can be large; an effect the other way counts as inactive or inconclusive.
Also: nearly all actives have a fitted effect of over 35% in size.
Potency is read from the fitted curve at half-maximal effect.

A short description of the first assay: Quantitative highthroughput screen to assess conditional lethalithy of P12 Ichikawa cells grown in RPMI1640 with dialyzed fetal bovine serum (RPMI+ds) (AID 1963880). The conditions noted are these: ATP luminescence, 48 h; Potency: P12-Ichikawa viability; series mostly up to 45.8 µM. The method, boiled down:
(§1)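 Each medium arm—HPLM with 10% dialyzed FBS, or RPMI1640 with 5 mM glucose and 10% untreated or dialyzed FBS—was screened against an 11-point, 3-fold compound titration for 48 h at 37 °C, with CellTiter-Glo luminescence as endpoint.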
`COc1cc2c(cc1OC)[C@@H]1Cc3ccc(OC)c(OC)c3CN1CC2`: the Potency result was “inactive”.
On the same count and under the same terms, for `COc1cc(CNC(=O)CCCCC=CC(C)C)ccc1O` the value was 0.418 µM (active); for `CC[C@@]1([C@@H]2O[C@@H]([C@H]3O[C@@](O)(CO)[C@H](C)C[C@H]3C)C[C@H]2C)CC[C@H]([C@]2(C)CC[C@]3(C[C@H](O)[C@@H](C)[C@@H]([C@@H](C)[C@@H](OC)[C@H](C)C(=O)O)O3)O2)O1`, 2.29 µM (active); for `N#CC(=C(N)Sc1ccc(N)cc1)c1ccccc1C(F)(F)F`, “inactive”.
The same measure, in the same setting: the entry for `CON=C(C(=O)N[C@@H]1C(=O)N2C(C(=O)O)=C(CSC(=O)c3ccco3)CS[C@H]12)c1csc(N)n1` is “inactive”; for `CON=C(C(=O)N[C@@H]1C(=O)N2C(C(=O)OCOC(=O)C(C)(C)C)=C(C=Cc3scnc3C)CS[C@H]12)c1csc(N)n1` it is 16.6 µM (active); for `NC(=O)c1cnc(N[C@@H]2CCCC[C@@H]2N)nc1Nc1cccc(-n2nccn2)c1` it is “inactive”.
Still for that read-out and setting: the entry for `CC[C@H](CC[C@@H](C)[C@H]1CC[C@H]2[C@@H]3CC=C4C[C@@H](O)CC[C@]4(C)[C@@H]3CC[C@]12C)C(C)C` is “inactive”; for `Cc1onc(-c2ccccc2)c1C(=O)N[C@@H]1C(=O)N2[C@@H](C(=O)O)C(C)(C)S[C@@H]12` it is 1.05 µM (active).
Regarding `C[C@@H](Oc1cc(-c2cnn(C3CCNCC3)c2)cnc1N)c1c(Cl)ccc(F)c1Cl`, the Potency is 18.7 µM (active).

The nature of another assay: Quantitative highthroughput screen to assess conditional lethalithy of P12 Ichikawa cells grown in RPMI1640 with untreated serum (RPMI+s) (AID 1963881). The conditions noted are these: ATP luminescence, 48 h; Potency: viability; series mostly up to 45.8 µM. The method in brief: as §1
`COc1cc2c(cc1OC)[C@@H]1Cc3ccc(OC)c(OC)c3CN1CC2`: the Potency result is “inactive”.
On the same count and under the same terms, the entry for `COc1ccc(Cc2nccc3cc(OC)c(OC)cc23)cc1OC` is “inactive”.
Same read-out and setting: the figure for `COc1cc(CNC(=O)CCCCC=CC(C)C)ccc1O` is 0.833 µM (active); for `CCOC(=O)N1CCN([N+]([O-])=NOc2ccc([N+](=O)[O-])cc2[N+](=O)[O-])CC1` it is 23.5 µM (active); for `CC[C@@]1([C@@H]2O[C@@H]([C@H]3O[C@@](O)(CO)[C@H](C)C[C@H]3C)C[C@H]2C)CC[C@H]([C@]2(C)CC[C@]3(C[C@H](O)[C@@H](C)[C@@H]([C@@H](C)[C@@H](OC)[C@H](C)C(=O)O)O3)O2)O1` it is 1.44 µM (active).
Still for that read-out and setting: the figure for `Fc1ccc([C@@H]2CCNC[C@H]2COc2ccc3c(c2)OCO3)cc1` is 14.8 µM (active); for `COc1cc([C@@H]2c3cc4c(cc3[C@@H](O[C@@H]3O[C@@H]5CO[C@@H](c6cccs6)O[C@@H]5[C@H](O)[C@@H]3O)[C@H]3COC(=O)[C@H]23)OCO4)cc(OC)c1O` it is 0.743 µM (active).
For `N#CC(=C(N)Sc1ccc(N)cc1)c1ccccc1C(F)(F)F`, the Potency was 2.96 µM (active).
Same read-out and setting: the entry for `CON=C(C(=O)N[C@@H]1C(=O)N2C(C(=O)O)=C(CSC(=O)c3ccco3)CS[C@H]12)c1csc(N)n1` is “inactive”.
Take `CON=C(C(=O)N[C@@H]1C(=O)N2C(C(=O)OCOC(=O)C(C)(C)C)=C(C=Cc3scnc3C)CS[C@H]12)c1csc(N)n1`: the Potency is 14.8 µM (active).
Consider `CON(C)C(=O)N1N=C(c2cc(F)ccc2F)S[C@]1(CCCN)c1ccccc1`, for which the Potency result was “inactive”.
On the same count and under the same terms, for `Cc1cn2c(-c3cn[nH]c3)cnc2c(Nc2ccc(C(=O)N3CCNCC3)cc2F)n1` the value was 18.7 µM (active).
Same read-out and setting: for `CN1CCN(CCCN2c3ccccc3Sc3ccc(Cl)cc32)CC1` the value was 8.33 µM (active); for `C[C@@H](Oc1cc(-c2cnn(C3CCNCC3)c2)cnc1N)c1c(Cl)ccc(F)c1Cl`, 16.6 µM (active).

A further assay in a line: Quantitative highthroughput screen to assess conditional lethalithy of SEM cells grown in Human Plasma-Like Medium with dialyzed fetal bovine serum (HPLM+ds) (AID 1963882). The note with it: SEM B-ALL cells in HPLM+ds, CellTiter-Glo viability, 48 h; series mostly up to 45.8 µM. The method, boiled down: as §1
Turning to `COc1ccc(Cc2nccc3cc(OC)c(OC)cc23)cc1OC`, the Potency result is “inactive”.
The same measure, in the same setting: the figure for `Nc1nc(F)nc2c1ncn2[C@@H]1O[C@H](COP(=O)(O)O)[C@@H](O)[C@H]1O` is 1.48 µM (active).
As to `CN(C)CCOc1ccc(C(=C(CCCl)c2ccccc2)c2ccccc2)cc1`, the Potency is 5.9 µM (active).
Regarding `CC[C@@]1([C@@H]2O[C@@H]([C@H]3O[C@@](O)(CO)[C@H](C)C[C@H]3C)C[C@H]2C)CC[C@H]([C@]2(C)CC[C@]3(C[C@H](O)[C@@H](C)[C@@H]([C@@H](C)[C@@H](OC)[C@H](C)C(=O)O)O3)O2)O1`, the Potency is 0.512 µM (active).
The same measure, in the same setting: the figure for `Fc1ccc([C@@H]2CCNC[C@H]2COc2ccc3c(c2)OCO3)cc1` is 14.8 µM (active).
Same read-out and setting: the figure for `CO[C@H]1C[C@@H]2CC[C@@H](C)[C@@](O)(O2)C(=O)C(=O)N2CCCC[C@@H]2C(=O)O[C@H]([C@H](C)C[C@@H]2CC[C@H](OCCO)[C@H](OC)C2)CC(=O)[C@H](C)C=C(C)[C@@H](O)[C@@H](OC)C(=O)[C@H](C)C[C@H](C)C=CC=CC=C1C` is 0.59 µM (active); for `CON=C(C(=O)N[C@@H]1C(=O)N2C(C(=O)O)=C(CSC(=O)c3ccco3)CS[C@H]12)c1csc(N)n1` it is “inactive”; for `CON=C(C(=O)N[C@@H]1C(=O)N2C(C(=O)OCOC(=O)C(C)(C)C)=C(C=Cc3scnc3C)CS[C@H]12)c1csc(N)n1` it is “inactive”.
Same read-out and setting: the figure for `CO[C@H]1/C=C\O[C@@]2(C)Oc3c(C)c(O)c4c(O)c(c5c(nc6cc(C)ccn65)c4c3C2=O)NC(=O)C(C)=CC=C[C@H](C)[C@H](O)[C@@H](C)[C@@H](O)[C@@H](C)[C@H](OC(C)=O)[C@H]1C` is 18.7 µM (active); for `Cc1cc(=O)c2c(O)c3c(O)cc(=O)c4c3c3c(cc(O)c1c23)C(C)(C)C=4O` it is “inactive”.
Consider `CON(C)C(=O)N1N=C(c2cc(F)ccc2F)S[C@]1(CCCN)c1ccccc1`, for which the Potency entry was “inactive”.
Still for that read-out and setting: the figure for `Cc1cn2c(-c3cn[nH]c3)cnc2c(Nc2ccc(C(=O)N3CCNCC3)cc2F)n1` is 13.2 µM (active).
Same read-out and setting: the entry for `CC[C@H](CC[C@@H](C)[C@H]1CC[C@H]2[C@@H]3CC=C4C[C@@H](O)CC[C@]4(C)[C@@H]3CC[C@]12C)C(C)C` is “inactive”.
On to `CC(C)=CCCC(C)=CCCC(C)=CCSc1ccccc1C(=O)O`, for which the Potency was 6.62 µM (active).
Still for that read-out and setting: the figure for `COc1cc2nc(-c3cc(F)ccc3O)nc(N[C@@H]3CNC[C@@H]3C(C)(C)O)c2cc1OC` is 0.332 µM (active); for `Cc1onc(-c2ccccc2)c1C(=O)N[C@@H]1C(=O)N2[C@@H](C(=O)O)C(C)(C)S[C@@H]12` it is “inactive”.
